Measurements from PubChem BioAssay.
Calls of active or inactive are those of the source.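 The calls were made as follows, unless noted: active = inhibition above 20% together with a positive visual image hit; inconclusive = visual image hit but inhibition not above 20%; inactive = no visual image hit.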

assay: inhibitors of TNFa-induced NFkB p65 translocation, primary screen, imaging, HUVEC, MLSMR starter and 10KST1 sets (AID 438); settings: HUVEC TNFa-induced p65 nuclear translocation; cell count: measured here: nuclei count (cytotoxicity indicator), at 2.08 µM; inhibition: at 2 µM, stronger effect = higher value, 0% TNFa-plus-vehicle, 100% no-TNFa wells;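 also: compound added about 3h40 before a 20 min TNFalpha stimulation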;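 as to inhibition: signal is the nuclear over cytoplasmic p65 intensity ratio per well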

Structure (SMILES)	cell count	inhibition
O=C(NCc1ccco1)c1cccc(S(=O)(=O)N2CCCCC2)c1	323	-3.6% (inactive)
O=C(O)c1ccc(C2SCC(=O)N2Cc2ccccc2)cc1 (stereo not given)	323	-0.4% (inactive)
Nc1cc(N)nc(SCc2ccccc2)n1	371	1.1% (inactive)
O=C(NCCCN1CCN(c2cccc(Cl)c2)CC1)c1ccc(N2CCCC2=O)cc1	763	-10% (inactive)
COc1ccccc1-n1c(SCC(=O)NC(C)(C)C)nnc1-c1ccco1	662	-13.1% (inactive)
O=C(NCc1ccco1)c1cc2sccc2n1Cc1ccccc1	455	5% (inactive)
CC(Sc1n[nH]c(=O)[nH]c1=O)C(=O)OCc1ccccc1 (stereo not given)	281	-2.5% (inactive)
COc1ccc(OC)c(Nc2nc(-c3cccs3)cs2)c1	333	1.5% (inactive)
COc1cc(NC(=O)Nc2cccc(C(C)=O)c2)cc(OC)c1OC	674	-9.3% (inactive)
CN1CCN(c2ccc(Cl)cc2NC(=O)c2cccc(S(=O)(=O)N(C)C)c2)CC1	378	0.5% (inactive)
Brc1ccc2ncnc(Nc3ccc(N4CCOCC4)cc3)c2c1	534	-13.2% (inactive)
COc1ccc(Cl)cc1NC(=O)CSc1nncn1-c1cccnc1	391	-10.2% (inactive)
COc1cccc(NC(=O)c2ccccc2NS(C)(=O)=O)c1	328	-6.5% (inactive)
O=S(=O)(c1cccc2c(S(=O)(=O)N3CCCC3)cccc12)N1CCCC1	250	-13.4% (inactive)
CCN1CCN(c2nc3c(c(=O)n(C)c(=O)n3C)n2Cc2cccc3ccccc23)CC1	471	-6% (inactive)
Cn1c(-c2ccccc2)cnc1SCc1nc2ccccc2c(=O)[nH]1	428	0.8% (inactive)
COc1ccccc1N1CCN(C(=O)c2cc(-c3ccc(Cl)c(Cl)c3)on2)CC1	430	5.1% (inactive)
COc1ccc(CN(CC(=O)NCC2CCCO2)C(=O)CCC(=O)Nc2cc(C)on2)cc1 (stereo not given)	242	7.6% (inactive)
CCc1ccc2[nH]c(=O)c(C(c3nnnn3CC3CCCO3)N3CCN4CCCC4C3)cc2c1 (stereo not given)	314	12.3% (inactive)
COc1ccc(OC)c(NC(=O)C23CCC(C)(C(=O)C2)C3(C)C)c1 (stereo not given)	512	-4.8% (inactive)

Structure (SMILES)	cell count	inhibition
CC(C)(C)NS(=O)(=O)c1ccc(CCC(=O)O)cc1	395	4.2% (inactive)
COc1ccc(COC(=O)c2n[nH]c3ccccc23)cc1F	380	3.9% (inactive)
O=C(NC1CCCC1)C(NS(=O)(=O)c1cccc2nsnc12)c1ccccc1 (stereo not given)	309	-16.3% (inactive)
COc1ccc(C(C)NC(=O)c2ccoc2C)cc1OC (stereo not given)	307	-8.9% (inactive)
Cc1ccc(C(O)c2nc3ccccc3n2C(C)C)cc1 (stereo not given)	304	-3.7% (inactive)
CCOC(=O)c1cc(CC)sc1NC(=O)COC	324	-6% (inactive)
COc1ccccc1C1N(c2ccc(F)cc2)C(=O)C2CCCN21 (stereo not given)	429	-3.9% (inactive)
CCC1CCCCN1CCCNC(=O)c1ccc(CS(=O)(=O)Cc2ccccc2F)o1 (stereo not given)	618	-20.5% (inactive)
Cc1cc(C)n2nc(SCC(=O)N(C)Cc3ccccc3)nc2n1	407	7.4% (inactive)
O=C(NCC(=O)N(c1cccnc1)C(C(=O)NC1CCCCC1)c1cccnc1)c1ccco1 (stereo not given)	424	6.8% (inactive)
O=C(Nc1sccc1C(=O)NCc1ccco1)c1cccnc1	343	2.1% (inactive)
COc1ccc(Cl)c(N2CCN(CCCNC(=O)Nc3ccc(C)cc3)CC2)c1	320	2.4% (inactive)
Cc1cccc(OCC(=O)Nc2cc(C)ccc2O)c1	311	0.5% (inactive)
COCc1nnc(SCC(=O)NC(C)c2ccccc2)n1-c1ccccc1 (stereo not given)	308	-1.1% (inactive)
COc1ccccc1N(CC(=O)NC1CCCC1)C(=O)c1csnn1	723	-1.7% (inactive)
Cc1cccc(NC(=O)CCCCCN2C(=O)c3ccccc3C2=O)n1	495	-4.8% (inactive)
O=C(Cc1cccs1)N(c1ccccc1)C1C=CS(=O)(=O)C1 (stereo not given)	294	4.2% (inactive)
Cc1ccc(Cn2c(SCC(N)=O)nc3c2c(=O)n(C)c(=O)n3C)cc1	582	-6.2% (inactive)
COc1cccc(CN2C(=O)C3(C(C#N)=C(N)OC4=C3C(=O)CCC4)c3ccccc32)c1 (stereo not given)	352	-0.9% (inactive)
COc1cccc(OCc2nnc(SCC(=O)OCc3ccccc3)o2)c1	328	3.3% (inactive)

assay: reduction of polyQ htt aggregates in cells – imaging, exon1htt(103Q)mCFP cells, high-content imaging, primary screen (AID 483;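 active = visual image review flags a hit and inhibition of aggregation exceeds 20%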;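 also: compound exposure lasted 3 days before fixation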;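 as to nuclei count: percent of the per-plate median nuclei count of sample wells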); settings: exon1htt(103Q)mCFP cell line, aggregate imaging, at 2 µM; inhibition of aggregation: stronger effect = higher value; nuclei count: measured here: cell count, toxicity

Structure (SMILES)	nuclei count [%]	inhibition of aggregation
O=C(NCc1ccco1)c1cccc(S(=O)(=O)N2CCCCC2)c1	112	-3.2% (inactive)
O=C(O)c1ccc(C2SCC(=O)N2Cc2ccccc2)cc1 (stereo not given)	57.9	15.9% (inactive)
Nc1cc(N)nc(SCc2ccccc2)n1	103	6.6% (inactive)
O=C(NCCCN1CCN(c2cccc(Cl)c2)CC1)c1ccc(N2CCCC2=O)cc1	97.9	11.5% (inactive)
COc1ccccc1-n1c(SCC(=O)NC(C)(C)C)nnc1-c1ccco1	87.8	6.2% (inactive)
O=C(NCc1ccco1)c1cc2sccc2n1Cc1ccccc1	114	8.8% (inactive)
CC(Sc1n[nH]c(=O)[nH]c1=O)C(=O)OCc1ccccc1 (stereo not given)	89.4	10.6% (inactive)
COc1ccc(OC)c(Nc2nc(-c3cccs3)cs2)c1	104	-9.1% (inactive)
COc1cc(NC(=O)Nc2cccc(C(C)=O)c2)cc(OC)c1OC	99.7	-22% (inactive)
CN1CCN(c2ccc(Cl)cc2NC(=O)c2cccc(S(=O)(=O)N(C)C)c2)CC1	133	-6.9% (inactive)
Brc1ccc2ncnc(Nc3ccc(N4CCOCC4)cc3)c2c1	106	8.9% (inactive)
COc1ccc(Cl)cc1NC(=O)CSc1nncn1-c1cccnc1	58.8	25.6% (inactive)
COc1cccc(NC(=O)c2ccccc2NS(C)(=O)=O)c1	112	-12.9% (inactive)
O=S(=O)(c1cccc2c(S(=O)(=O)N3CCCC3)cccc12)N1CCCC1	118	-7.2% (inactive)
CCN1CCN(c2nc3c(c(=O)n(C)c(=O)n3C)n2Cc2cccc3ccccc23)CC1	85.1	14.8% (inactive)
Cn1c(-c2ccccc2)cnc1SCc1nc2ccccc2c(=O)[nH]1	119	-3.4% (inactive)
COc1ccccc1N1CCN(C(=O)c2cc(-c3ccc(Cl)c(Cl)c3)on2)CC1	97.3	-5.8% (inactive)
COc1ccc(CN(CC(=O)NCC2CCCO2)C(=O)CCC(=O)Nc2cc(C)on2)cc1 (stereo not given)	89.3	7.1% (inactive)
CCc1ccc2[nH]c(=O)c(C(c3nnnn3CC3CCCO3)N3CCN4CCCC4C3)cc2c1 (stereo not given)	107	-16.9% (inactive)
COc1ccc(OC)c(NC(=O)C23CCC(C)(C(=O)C2)C3(C)C)c1 (stereo not given)	98.5	4.8% (inactive)

Structure (SMILES)	nuclei count [%]	inhibition of aggregation
CC(C)(C)NS(=O)(=O)c1ccc(CCC(=O)O)cc1	82.6	-0.1% (inactive)
COc1ccc(COC(=O)c2n[nH]c3ccccc23)cc1F	125	-16% (inactive)
O=C(NC1CCCC1)C(NS(=O)(=O)c1cccc2nsnc12)c1ccccc1 (stereo not given)	103	2.5% (inactive)
COc1ccc(C(C)NC(=O)c2ccoc2C)cc1OC (stereo not given)	105	-2.3% (inactive)
Cc1ccc(C(O)c2nc3ccccc3n2C(C)C)cc1 (stereo not given)	91.7	11% (inactive)
CCOC(=O)c1cc(CC)sc1NC(=O)COC	86.3	-9.4% (inactive)
COc1ccccc1C1N(c2ccc(F)cc2)C(=O)C2CCCN21 (stereo not given)	84.3	7.1% (inactive)
CCC1CCCCN1CCCNC(=O)c1ccc(CS(=O)(=O)Cc2ccccc2F)o1 (stereo not given)	94.4	7.5% (inactive)
Cc1cc(C)n2nc(SCC(=O)N(C)Cc3ccccc3)nc2n1	116	-27.8% (inactive)
O=C(NCC(=O)N(c1cccnc1)C(C(=O)NC1CCCCC1)c1cccnc1)c1ccco1 (stereo not given)	109	6.3% (inactive)
O=C(Nc1sccc1C(=O)NCc1ccco1)c1cccnc1	103	-22.2% (inactive)
COc1ccc(Cl)c(N2CCN(CCCNC(=O)Nc3ccc(C)cc3)CC2)c1	98.8	-10.7% (inactive)
Cc1cccc(OCC(=O)Nc2cc(C)ccc2O)c1	95.3	-9.5% (inactive)
COCc1nnc(SCC(=O)NC(C)c2ccccc2)n1-c1ccccc1 (stereo not given)	94.3	5.8% (inactive)
COc1ccccc1N(CC(=O)NC1CCCC1)C(=O)c1csnn1	109	10.7% (inactive)
Cc1cccc(NC(=O)CCCCCN2C(=O)c3ccccc3C2=O)n1	103	-19.8% (inactive)
O=C(Cc1cccs1)N(c1ccccc1)C1C=CS(=O)(=O)C1 (stereo not given)	110	-21.3% (inactive)
Cc1ccc(Cn2c(SCC(N)=O)nc3c2c(=O)n(C)c(=O)n3C)cc1	88	19.4% (inactive)
COc1cccc(CN2C(=O)C3(C(C#N)=C(N)OC4=C3C(=O)CCC4)c3ccccc32)c1 (stereo not given)	94.1	-11.5% (inactive)
COc1cccc(OCc2nnc(SCC(=O)OCc3ccccc3)o2)c1	99.2	1.6% (inactive)
